# Results: PubChem BioAssay AID624483 (NMMLSC, 2012)
# Hit rate of the full screen: of about 360,000 compounds, about 11,000 (3.1%) were called active. About 2% were inconclusive and are not listed. Many of the other results were omitted from the sample, so actives are more common in it than they were. Unmarked numbers belong to inactive results. No stated cut-off is given here; in the data, active means fluorescence intensity above about 16000; inconclusive means no clear call, values can overlap the other calls; inactive means below that.
# Assay: counter-screen for toxin protease inhibitors: compound fluorescence, primary screen, artefact control for toxin protease inhibitor project, biochemical, multiplex microsphere, HTS (AID 624483)
# Conditions: compound autofluorescence counterscreen, microsphere flow cytometry; hits give high values
row,Structure (SMILES),fluorescence intensity
1,CCN(CC)c1nc(-c2ccccc2)cc(C(F)(F)F)c1C#N,2560
2,Cc1cc2c(cc1C)N1C(=O)c3cc4ccccc4cc3NC(=O)C1C(=O)N2 (centres undefined),5850
3,CC(C)Oc1ccc(/C=N/NC(=O)c2nnn(-c3nonc3N)c2CN(C)C2CCCCC2)cc1,6000
4,CC(C)(C)c1ccc(CN2C(=O)c3ccccc3S2(=O)=O)cc1,3970
5,O=C(CSc1nnc(-c2ccc(NS(=O)(=O)c3ccccc3)cc2)o1)NCC1CCCO1 (centres undefined),3540
6,COc1cc(/C=N\NC(=O)c2nonc2N)c(OC)cc1Br,2500
7,C=CCc1cccc2cc(C(=O)OCC)c(=O)oc12,2480
8,O=C(CSc1nnc(-c2ccncc2)n1-c1ccc(Cl)cc1)Nc1ccc(C(=O)O)cc1,3940
9,COc1ccc(NC(=O)CN2C(=O)COc3ccc(S(=O)(=O)N4CCOCC4)cc32)cc1,4800
10,CC1(C)CC(=O)C=C(NCCCN2CCCC2=O)C1,10600
11,CC1(C(=O)OCC(=O)Nc2ncc(Cl)cc2Cl)CC1(Cl)Cl (centres undefined),4330
12,O=C(NCc1ccco1)c1cc2sccc2n1Cc1ccc(F)cc1,20800 (active)
13,O=C(C1CCCO1)N(c1ccc(F)cc1)C1C=CS(=O)(=O)C1 (centres undefined),3830
14,CC(Oc1ccc2c(-c3ccccc3)cc(=O)oc2c1)C(=O)NC(Cc1c[nH]c2ccccc12)C(=O)O (centres undefined),3610
15,Cc1oc(-c2ccccc2Cl)[n+]([O-])c1C,25200 (active)
16,Nc1nc(CSc2nnnn2-c2ccccc2)nc(Nc2ccccc2)n1,4030
17,Cc1noc(C)c1C(=O)OCC(=O)/C=C1\N(C)c2ccccc2C1(C)C,23200 (active)
18,CC(=O)c1cccc(NC(=O)[C@@H](NC(N)=O)C(C)C)c1,3400
19,CCCCNC(=O)c1nc(C2CCN(S(=O)(=O)c3ccc(F)c(F)c3)CC2)oc1-c1cccc(C(F)(F)F)c1,5910
20,COC(=O)c1ccc(CSc2nncn2C)cc1,11000
21,O=C1NC[C@H](CCCCN2C[C@H](Cc3ccc(O)cc3)N(CCc3ccccc3)C(=O)C2=O)N(CCc2ccccc2)C1=O,5840
22,Cc1ccc(S(=O)(=O)N(C)c2ccc(C(=O)NCC3(N(C)C)CCCCC3)cc2)cc1,5740
23,N#C/C(=C/c1cccc([N+](=O)[O-])c1)c1nnc2n1CCCCC2,1990
24,CCCCC(C(=O)NC(C)(C)C)N(Cc1ccccc1)C(=O)c1snc(C(N)=O)c1N (centres undefined),3460
25,COC(=O)c1cc(C)sc1NC(=O)CC1Nc2ccccc2NC1=O (centres undefined),4220

row,Structure (SMILES),fluorescence intensity
1,Cc1cccc(C(=O)OCC(=O)Nc2sccc2C(N)=O)c1C,3570
2,COc1ccccc1CN1CCCC(N2CCN(c3ccc(F)cc3)CC2)C1 (centres undefined),4030
3,O=C(CSc1nnc(-c2cccnc2)n1CCc1ccccc1)NCc1ccccc1,2870
4,CCC1CCCCN1S(=O)(=O)Cc1ccccc1Cl (centres undefined),5020
5,COc1cc(C2C(C#N)=C(N)Oc3n[nH]c(-c4ccccn4)c32)cc(OC)c1OC (centres undefined),22700 (active)
6,CC(C)c1cc(C(N)=O)c(NC(=O)c2cccc(COc3ccc(Br)cc3)c2)s1,22100 (active)
7,CCNC(=O)C1(C)CCCN(Cc2noc(-c3ccccc3OC)n2)C1 (centres undefined),3700
8,CCc1nc2c(OCc3ccc(Cl)cc3Cl)cccn2c1N(C)C(=O)C(C)C,4460
9,CC(C)Cn1c(CN(Cc2ccccc2)Cc2ccccc2)nc2c1c(=O)n(C)c(=O)n2C,5910
10,O=C(COc1ccc(Cl)cc1)Nc1ccc2c(c1)OCO2,3940
11,CC(C)(C)S(=O)N1Cc2cc(C(=O)NCCCN3CCOCC3)nc(-c3cccc(-c4cc5ccccc5o4)c3)c2[C@H]1CCO (some centres undefined),4620
12,Cc1ccc(-n2c(CNc3ccc(F)cc3)nnc2SCC(=O)N2CCOCC2)cc1,4740
13,CCOC(=O)c1cc(C)nc(S(C)(=O)=O)c1C#N,6150
14,COc1ccc(OC)c(NC(=O)N[C@H](Cc2ccccc2)C(=O)NN)c1,5710
15,CCOc1ncccc1C(=O)OCC(=O)N1c2ccccc2CC1C (centres undefined),3090
16,CS(=O)(=O)N(CC(=O)Nc1ccc(F)cc1)C1CCCCC1,3860
17,Cc1ccc(S(=O)(=O)NC(C)C(=O)Nc2ccccc2C(=O)N2CCCC2)cc1 (centres undefined),3260
18,CC(C)C[C@H]1CN([C@@H](Cc2ccccc2)CN2CCC[C@@H]2CN2C(=O)C(=O)NC[C@@H]2Cc2ccc(O)cc2)C(=O)C(=O)N1CCc1ccccc1,5350
19,CC1=CC(=NNS(=O)(=O)c2ccc([N+](=O)[O-])cc2)CC(C)(C)C1,3700
20,COc1ccc(NS(=O)(=O)c2cccc(C(=O)NCCc3ccc(S(N)(=O)=O)cc3)c2)cc1,8740
21,CC1(C(=O)NS(=O)(=O)c2cccc(F)c2)CCN1C(=O)Cc1ccc(Cl)cc1Cl (centres undefined),3750
22,NC(=O)CC(NC(=O)Cc1cccc2ccccc12)c1ccc(NCc2cc(F)ccc2F)c([N+](=O)[O-])c1 (centres undefined),4100
23,O=C(NC1CCCC1)C1c2ccccc2OCC(=O)N1Cc1ccccc1 (centres undefined),5910
24,CCOC(=O)N1CCC(Nc2c(NCCN3CCN(c4cccc(Cl)c4)CC3)c(=O)c2=O)CC1,4590
25,Cn1c(=O)[nH]c(=O)c2c1nc(N(CCO)Cc1ccccc1)n2Cc1ccccc1Cl,19800 (active)

row,Structure (SMILES),fluorescence intensity
1,CCOc1ccccc1NC(=O)c1cccnc1,3020
2,CCCCOc1ccc(-c2nnc(-c3ccco3)o2)cc1,21200 (active)
3,CC(C)Oc1cc(F)ccc1-c1cc(C(=O)Nc2cccc(Cl)c2)[nH]n1,3940
4,O=C(c1ccc2c(c1)OCCO2)C1CCN(S(=O)(=O)c2cccc(F)c2)CC1,17000 (active)
5,COCCNc1ncnc2c1ncn2[C@H]1CN(Cc2ccc(OC)cc2)C[C@@H](CO)O1,2990
6,N[C@@H](Cc1c[nH]c2ccccc12)c1nnc(SCc2c(F)cccc2Cl)o1,22800 (active)
7,CCOc1ccc(CCN2C(=S)N([C@@H](CC(C)C)CN3CCC[C@@H]3CN3C(=S)NC[C@@H]3Cc3ccc(O)cc3)C[C@@H]2CC(C)C)cc1,6060
8,Oc1ccc2ccc3cccc[n+]3c2c1,4220
9,CCn1c(CSc2ncccn2)nnc1SCC(=O)N1c2ccccc2CC1C (centres undefined),23500 (active)
10,CCOC1=C2[C@@H](CN(S(=O)(=O)c3ccc(C)cc3)[C@H]2c2ccccc2F)[C@H]2C(=O)N(Cc3ccccc3)C(=O)[C@H]2C1,4840
11,CCOC(=O)N1CCC(NC(=O)CCc2cn(C)c3ccccc23)CC1,22900 (active)
12,COc1ccc(-c2nnn(Cc3nc(N)nc(N4CCCCC4)n3)n2)cc1,4610
13,COc1ccc(C(=O)N2CCCN(C)CC2)c(OC)c1,4060
14,COC(=O)c1ccc(NC(=O)CSc2nnc(C3CC3)n2C)cc1,5470
15,O=C(NCCCN1CCOCC1)C1CCCN(S(=O)(=O)N2CCCCC2)C1 (centres undefined),5550
16,CCc1ccc(Nc2n[n+](-c3ccccc3)c(-c3cccc(Cl)c3Cl)s2)cc1,4300
17,CC(=O)Nc1nc(C)c(Cc2ccccc2)c(=O)[nH]1,2420
18,COc1ccccc1C(=O)C(O)c1ccccc1OC (centres undefined),20300 (active)
19,COc1ccc(S(=O)(=O)Nc2c(C)n(C)n(-c3ccccc3)c2=O)cc1,16100 (active)
20,COC(=O)c1cnn2c(C(F)(F)F)cc(-c3ccco3)nc12,4440
21,Cc1ccc(N)cc1-n1c(C)ccc1C,9500
22,CCOC(=O)C1CCCN(C(=O)c2cccc3ccccc23)CC1 (centres undefined),3960
23,COC(=O)C1=C(C)N(C)C(=S)NC1c1cc(OC)ccc1OC (centres undefined),4360
24,CCc1nc2ccc(C(=O)Nc3ccc(OC)c(OC)c3)cn2c1N(C)C(=O)c1cccc(OC)c1,3840
